Records with an inconclusive call do not appear. Calls of active or inactive are those of the source. Unless noted, calls come from the whole dose curve; as a rule, active = well fitted curve in the direction sought with a large enough effect; inconclusive = small, poorly fitted or top-dose-only effect, or another doubt; inactive = no such curve, though single readings can be large; an effect the other way counts as inactive or inconclusive.
Tests used:
[1] = qHTS Assay for Identification of Small Molecule Antagonists for NFkB Signaling Pathway (AID 895; active = well fitted inhibition curve with a large enough effect in the signal ratio, with a control signal flat, not every such curve was filed as active; the % refers to the signal ratio; note: % is set by controls: 0 for no effect and ±100 for the full control effect)
In short: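 ME-180 NFkB-bla cells (beta-lactamase under NFkB response element), plated overnight, treated with compound then 10 pM TNF alpha (about EC50) for 5 hrs at 37 C. LiveBLAzer FRET read at 460/530 nm emission, 405 nm excitation.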

[2] = target: Pyruvate kinase (Leishmania mexicana) (UniProt Q27686); test: qHTS Validation Assay for Activators of Leishmania Mexicana Pyruvate Kinase (AID 959)
In short: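 qHTS eight-point titrations against 0.2 nM LmPYK (E451W) in imidazole buffer pH 7.2 with 0.5 mM PEP, 0.1 mM ADP; 1 h, room temperature. Readout: PKLight luminescence, normalized to neutral DMSO wells.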

[3] = qHTS Assay for Identification of Small Molecule Antagonists for Thrombopoietin (TPO) Signaling Pathway (AID 918); settings: TPO-dependent cell signaling reporter, antagonist mode; note: potency is the fitted concentration of half-maximal effect; nearly all actives have a fitted effect of over 60% in size
In short: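 Inhibitors of TPO signaling are sought by stimulating IL-3-starved murine Ba/F3 cells (human TPO receptor, Glycoprotein IIb-driven luciferase) with TPO at its EC50 of 26 pM alongside compound. After 24 hrs at 37 C, reporter luminescence is measured.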

[4] = target: Cytochrome P450 2C9 (Homo sapiens) (UniProt P11712); test: Cytochrome P450 family 2 subfamily C member 9 (CYP2C9) small molecule antagonists: luciferase biochemical (cell-free) qHTS assay (AID 1645842; active = well fitted curve in the direction sought with a large enough effect in the repeat runs; an effect the other way counts as inactive or inconclusive; note: series mostly up to about 57 µM; % is set by controls: 0 for no effect and ±100 for the full control effect; nearly all actives have a fitted effect of over 55% in size)
In short: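 P450-Glo CYP2C9 system: proluciferin substrate with enzyme in mix containing 0.4% BSA, 10 min at room temperature, then NADPH regeneration solution added and incubated 1 h at 37C. Detection reagent stopped reaction; luminescence read after 20 min as RLU.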

[5] = qHTS for differential inhibitors of proliferation of Plasmodium falciparum line W2 (AID 1883); settings: Potency: Plasmodium falciparum W2 proliferation inhibition;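 note: parasites grown with compound for 72 h before lysis and staining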; note: potency is the fitted concentration of half-maximal effect;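 for activity change, negative = inhibition: 0% = vehicle wells and -100% = control inhibitor wells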
[6] = Validation screen for small molecules that induce DNA re-replication in MCF 10A normal breast cells (AID 463097); note: nearly all actives have a fitted effect of over 60% in size; note: potency is the fitted concentration of half-maximal effect
In short: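 Image-based qHTS: normal breast cells are incubated with compound for 48 hr, stained with Hoechst, and scanned for total nuclear fluorescence. Compounds raising the fraction of nuclei with elevated DNA content count as re-replication inducers.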

[7] = Viability counterscreen for antagonist of constitutive androstane receptor (CAR) against the NCATS DSHEA and TCM libraries (AID 1794837);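 note: compound exposure lasted 24 h before viability reading; 0% is about no effect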
In short: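 Cells: HepG2 line carrying CYP2B6 reporter and hCAR, seeded and attached 5 h. Then pin-transferred test substances plus agonist CITCO at 48 uM final; 24 h incubation; fluorogenic viability reagent, 1 h.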

[8] = Viability counterscreen for agonist of constitutive androstane receptor (CAR) against the NCATS DSHEA and TCM libraries (AID 1794838);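 note: HepG2 cells with CYP2B6 reporter and hCAR plus 0.75 µM PK11195 antagonist; 0% is about no effect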
In short: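 Cell health was measured as CellTiter-Fluor signal in HepG2-CYP2B6-hCAR cells treated for 24 h with substances alongside the hCAR antagonist PK11195 (0.75 uM final).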

[9] = target: Nuclear receptor subfamily 1 group I member 3 (Homo sapiens) (UniProt Q14994); test: Primary qHTS for agonist of constitutive androstane receptor (CAR) against the NCATS DSHEA and TCM libraries (AID 1794839);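 note: HepG2 cells expressing human CAR with a CYP2B6 reporter plus PK11195 antagonist; 0% is about no effect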
In short: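 qHTS, agonist mode: HepG2-CYP2B6-hCAR, 2,500 cells/well, 5 h attach; cpds + PK11195 0.75 µM final; 24 h, 37 °C, 5% CO2. Readouts: CellTiter-Fluor (405/540 nm), then ONE-Glo luminescence.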

[10] = HepG2 viability counterscreen (readout 2: ATP content) against the NCATS DSHEA and TCM libraries (AID 1794840); note: 0% is about no effect
In short: (§1)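 Same wells read twice: first fluorescence from cleaved GF-AFC substrate (25 uM final, 30 min, 37C) for live-cell protease, then CellTiter-Glo luminescence after 30 min at room temperature for ATP. HepG2 cells were exposed ~24 h to substances.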

[11] = HepG2 viability counterscreen (readout 1: protease activity) against the NCATS DSHEA and TCM libraries (AID 1794841);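 note: cells exposed to compounds for about 24 h before the protease read; 0% is about no effect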
In short: as §1

[12] = target: Cytochrome P450 2D6 (Homo sapiens) (UniProt P10635); test: qHTS for inhibitors of CYP2D6 against the NCATS DSHEA and TCM libraries (AID 1919972); note: % is set by controls: 0 for no effect and ±100 for the full control effect
In short: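 CYP2D6 enzyme with pro-luciferin substrate in manufacturer buffer (typically 100 mM KPO4), preincubated 15 min RT with substances (most at 19.5 nM upward); NADPH regeneration system (1x) started 30–45 min RT reaction; P450-Glo luminescence read after 30 min; quinidine as intraplate control.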

[13] = target: Cytochrome P450 2C9 (Homo sapiens) (UniProt P11712); test: qHTS for inhibitors of CYP2C9 against the NCATS DSHEA and TCM libraries (AID 1919973);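 note: luminogenic pro-luciferin CYP2C9 substrate turned into luciferin with NADPH regeneration; series mostly up to about 34 µM; % is set by controls: 0 for no effect and ±100 for the full control effect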
In short: (§2)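 Concentration-response screening with isoform-matched pro-luciferin substrates. The CYP reaction was initiated by NADPH regenerating solution and ran 30-45 min in darkness at room temperature.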

[14] = target: Cytochrome P450 2C19 (Homo sapiens) (UniProt P33261); test: qHTS for inhibitors of CYP2C19 against the NCATS DSHEA and TCM libraries (AID 1919974);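 note: luminescence from luciferin released by CYP2C19 oxidation of a pro-luciferin substrate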; note: potency is the fitted concentration of half-maximal effect; for activity change, negative = inhibition: % is set by controls: 0 for no effect and ±100 for the full control effect
In short: as §2

[15] = KB-3-1 P-gp reporter qHTS against the NCATS DSHEA and TCM libraries (AID 1919975); note: 0% is about no effect
In short: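 KB-3-1 parental line, 1536-well qHTS: cells seeded, ~4 h attachment, pintool compound addition, ~72 h at 37C, then CellTiter-Glo, 30 min RT, luminescence. Concentration-response format.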

[16] = qHTS Counterscreen for compound interference against the NCATS DSHEA and TCM libraries (AID 1919978); settings: firefly luciferase detection reagent interference, luminescence;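 note: compounds preincubated with 1 µM D-luciferin or buffer before detection reagent; % of control where 0% means no effect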
In short: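 Compounds, titrated from 19.5 nM to 39.8 uM final, were pinned onto 1 uM D-luciferin or plain 100 mM potassium phosphate. After 15 min at room temperature, luciferin detection reagent was added for 30 min before the luminescence read.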

[17] = Dual reporter qHTS for agonist of Pregnane X Receptor (hPXR) against the NCATS DSHEA and TCM libraries: Fluorescence readout (AID 1920058); note: 0% is about no effect
In short: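 Cells were plated at 2000 per well and allowed to attach for 5 h. Test substances were pinned in and incubated roughly 24 h. CellTiter-Fluor was then added and fluorescence measured after 1 h.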

[18] = target: Nuclear receptor subfamily 1 group I member 2 (Homo sapiens) (UniProt O75469); test: Dual reporter qHTS for agonist of Pregnane X Receptor (hPXR) against the NCATS DSHEA and TCM libraries: Luminescence readout (AID 1920059); note: 0% is about no effect
In short: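 hPXR-Luc HepG2 cells, 2000/well in 5% charcoal-stripped FBS medium, attached 5 h, then exposed 24 h at 37C to compounds. Viability by CellTiter-Fluor, then luciferase luminescence with ONE-Glo.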

[19] = target: Nuclear receptor subfamily 1 group I member 2 (Homo sapiens) (UniProt O75469); test: Dual reporter qHTS for antagonist of Pregnane X Receptor (hPXR) against the NCATS DSHEA and TCM libraries: Luminescence Readout (AID 1920060); note: 0% is about no effect
In short: (§3)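 Rifampicin-stimulated (2 uM final) hPXR-luciferase HepG2 cells were treated for 24 h with DSNP/TCM substances. Viability came from CellTiter-Fluor fluorescence, reporter activity from ONE-Glo luminescence.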

[20] = Dual reporter qHTS for antagonist of Pregnane X Receptor (hPXR) against the NCATS DSHEA and TCM libraries: Fluorescence Readout (AID 1920061); note: 0% is about no effect
In short: as §3

Chain of Nuclear receptor subfamily 1 group I member 2 (Homo sapiens) (O75469 whole entry, looked up): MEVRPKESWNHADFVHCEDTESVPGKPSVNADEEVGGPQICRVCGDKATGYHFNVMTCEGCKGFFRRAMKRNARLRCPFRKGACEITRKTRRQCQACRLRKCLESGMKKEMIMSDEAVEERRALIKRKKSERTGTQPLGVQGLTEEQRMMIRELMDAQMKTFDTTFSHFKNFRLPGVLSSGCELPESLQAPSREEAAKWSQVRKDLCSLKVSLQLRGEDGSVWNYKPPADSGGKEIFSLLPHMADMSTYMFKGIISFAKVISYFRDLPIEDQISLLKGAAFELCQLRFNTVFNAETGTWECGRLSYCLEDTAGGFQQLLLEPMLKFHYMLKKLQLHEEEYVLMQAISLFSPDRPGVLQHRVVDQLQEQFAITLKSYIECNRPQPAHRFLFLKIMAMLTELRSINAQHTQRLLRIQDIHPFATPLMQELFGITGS
Chain of Cytochrome P450 2C9 (Homo sapiens) (P11712 whole entry, looked up, canonical isoform): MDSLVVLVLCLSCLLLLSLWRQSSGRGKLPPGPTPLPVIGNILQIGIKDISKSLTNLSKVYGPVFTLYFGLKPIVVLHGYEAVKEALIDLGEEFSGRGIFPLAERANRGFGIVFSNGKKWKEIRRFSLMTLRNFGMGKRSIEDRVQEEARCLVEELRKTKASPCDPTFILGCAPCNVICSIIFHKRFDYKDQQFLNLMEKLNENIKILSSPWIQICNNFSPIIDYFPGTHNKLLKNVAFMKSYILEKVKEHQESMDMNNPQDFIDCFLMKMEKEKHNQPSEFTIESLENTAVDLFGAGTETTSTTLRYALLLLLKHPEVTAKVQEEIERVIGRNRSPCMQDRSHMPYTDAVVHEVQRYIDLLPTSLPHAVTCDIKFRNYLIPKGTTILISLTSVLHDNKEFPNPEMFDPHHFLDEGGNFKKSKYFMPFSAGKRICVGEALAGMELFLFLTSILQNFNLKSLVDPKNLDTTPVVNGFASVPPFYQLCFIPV
Chain of Pyruvate kinase (Leishmania mexicana) (Q27686 2-499 E452W): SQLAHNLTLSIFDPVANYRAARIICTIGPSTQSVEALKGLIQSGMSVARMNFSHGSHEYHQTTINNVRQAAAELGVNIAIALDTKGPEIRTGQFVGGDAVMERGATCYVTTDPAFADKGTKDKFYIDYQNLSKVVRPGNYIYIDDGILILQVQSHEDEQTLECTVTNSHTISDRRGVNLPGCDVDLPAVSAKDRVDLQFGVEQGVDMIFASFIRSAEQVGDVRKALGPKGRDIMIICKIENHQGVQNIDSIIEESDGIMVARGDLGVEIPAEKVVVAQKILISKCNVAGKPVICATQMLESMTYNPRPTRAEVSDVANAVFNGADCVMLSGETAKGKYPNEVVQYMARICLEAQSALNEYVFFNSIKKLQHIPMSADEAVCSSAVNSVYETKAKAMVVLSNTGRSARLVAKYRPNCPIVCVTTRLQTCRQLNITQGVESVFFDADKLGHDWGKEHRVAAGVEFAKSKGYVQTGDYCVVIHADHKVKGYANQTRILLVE
Chain of Nuclear receptor subfamily 1 group I member 3 (Homo sapiens) (Q14994 whole entry, looked up): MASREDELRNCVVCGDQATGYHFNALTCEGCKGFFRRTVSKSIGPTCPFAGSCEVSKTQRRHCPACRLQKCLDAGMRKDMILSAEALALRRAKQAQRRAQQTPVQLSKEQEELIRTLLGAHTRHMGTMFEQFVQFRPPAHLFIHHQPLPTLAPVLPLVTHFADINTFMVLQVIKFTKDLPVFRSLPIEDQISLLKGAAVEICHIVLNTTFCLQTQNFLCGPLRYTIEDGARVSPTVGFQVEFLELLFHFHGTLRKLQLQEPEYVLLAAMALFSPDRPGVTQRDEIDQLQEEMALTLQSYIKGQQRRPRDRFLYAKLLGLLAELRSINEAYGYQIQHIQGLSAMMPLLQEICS
Chain of Cytochrome P450 2C19 (Homo sapiens) (P33261 whole entry, looked up): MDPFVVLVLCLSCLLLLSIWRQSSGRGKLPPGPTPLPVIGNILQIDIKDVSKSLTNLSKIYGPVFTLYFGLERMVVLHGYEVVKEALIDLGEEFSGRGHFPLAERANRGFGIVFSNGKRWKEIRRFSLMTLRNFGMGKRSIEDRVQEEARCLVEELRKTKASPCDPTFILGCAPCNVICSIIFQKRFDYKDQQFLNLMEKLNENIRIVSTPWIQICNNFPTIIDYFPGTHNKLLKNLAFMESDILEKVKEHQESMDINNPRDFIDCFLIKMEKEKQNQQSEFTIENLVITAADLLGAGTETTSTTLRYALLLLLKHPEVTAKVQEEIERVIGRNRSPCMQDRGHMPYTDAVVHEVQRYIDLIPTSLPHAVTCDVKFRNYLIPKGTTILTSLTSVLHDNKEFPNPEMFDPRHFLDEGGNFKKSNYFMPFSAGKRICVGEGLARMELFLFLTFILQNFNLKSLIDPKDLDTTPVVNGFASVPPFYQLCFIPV
Chain of Cytochrome P450 2D6 (Homo sapiens) (P10635 whole entry, looked up): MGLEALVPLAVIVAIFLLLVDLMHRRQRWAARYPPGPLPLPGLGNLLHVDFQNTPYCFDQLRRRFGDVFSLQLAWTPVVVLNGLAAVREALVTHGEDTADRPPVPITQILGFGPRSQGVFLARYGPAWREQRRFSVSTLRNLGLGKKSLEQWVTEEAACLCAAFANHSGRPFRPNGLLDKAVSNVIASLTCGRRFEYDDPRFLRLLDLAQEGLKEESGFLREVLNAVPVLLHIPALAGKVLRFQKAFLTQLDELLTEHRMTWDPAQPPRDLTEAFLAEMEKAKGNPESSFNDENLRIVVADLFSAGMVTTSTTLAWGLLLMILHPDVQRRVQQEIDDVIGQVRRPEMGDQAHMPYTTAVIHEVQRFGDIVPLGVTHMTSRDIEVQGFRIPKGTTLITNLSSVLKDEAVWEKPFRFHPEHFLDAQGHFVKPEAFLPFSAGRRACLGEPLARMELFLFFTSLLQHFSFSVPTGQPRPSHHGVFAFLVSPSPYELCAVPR

CC(C)(C)NC[C@H](O)COc1cccc2[nH]c(=O)[nH]c12
inactive: Potency [1]

N[C@]1(C(=O)O)CCc2cc(C(=O)O)ccc21
inactive: Potency [1]
active: Potency [2] 15.8 µM

CC(C)(C)c1ccc(S(=O)(=O)/C=C\C#N)cc1
active: Potency [3] 0.794 µM

O=C1CC[C@H](C(=O)O)N1
inactive: Potency [4]

C[N+](C)(C)CCC(=O)c1cccc2ccccc12
active: Potency [3] 2.51 µM | Potency [6] 1.78 µM
inactive: Potency [5]

CC/C=C\C/C=C\C/C=C\C/C=C\C/C=C\CCCCCC(=O)O
inactive: viability change, negative = cytotoxic [7] -12.7% [at 5 µM] | activity change, negative = cytotoxicity [8] -18.6% [at 5 µM] | activation [9] -16.7% [at 5 µM] | activity change, negative = cytotoxic [10] -0.254% [at 3.42 µM] | activity change, negative = inhibition [11] -1.31% [at 3.42 µM] | activity change, negative = inhibition [12] -3.67% [at 4.27 µM] | Potency [13] | Potency [14] | activity change, negative = inhibition [15] -17.1% [at 3.26 µM] | max response [16] 0.0363% | activation [17] -9.65% [at 5 µM] | activation [18] -6.56% [at 5 µM] | activity change, negative = inhibition [19] -29.3% [at 5 µM] | activity change, negative = inhibition [20] 2.07% [at 5 µM]

CCCCC[C@H](O)CC(=O)CCc1ccc(O)c(OC)c1
active: Potency [14] 14.1 µM
inactive: outcome [7] | outcome [8] | outcome [9] | outcome [10] | outcome [11] | outcome [12] | Potency [13] | outcome [15] | max response [16] 0.254% | outcome [17] | outcome [18] | outcome [19] | outcome [20]

NCCNS(=O)(=O)c1cccc2cnccc12
active: Potency [5] 11.2 µM
inactive: Potency [6]

Cc1cccc(/C=C\c2ccccc2)n1
inactive: Potency [2]

Reference: PubChem BioAssay (NCATS)
